Assay [1] has as its system TSSK3. The note with it: concentration: 1 μM, replicates: in singlicate, n = 1.
Assay [2] relates to TTK. The note with it: concentration: 1 μM, replicates: in singlicate; n = 1.
In assay [3] the test system is TXK. The note with it: concentration: 1 μM, replicates: in singlicate, n = 1.
Assay [4] deals with TYK2(JH1domain-catalytic). The settings on record: concentration: 1 μM, replicates: in singlicate, n = 1.
The subject of assay [5] is TYK2(JH2domain-pseudokinase). The note with it: concentration: 1 μM, replicates: in singlicate, n = 1.
Assay [6] relates to TYRO3. The settings on record: concentration: 1 μM, replicates: in singlicate, n = 1.
The subject of assay [7] is ULK1. The note with it: concentration: 1 μM, replicates: in singlicate, n = 1.
The test system of assay [8] is ULK2. The note with it: concentration: 1 μM, replicates: in singlicate; n = 1.
Assay [9] concerns ULK3. The settings on record: concentration: 1 μM, replicates: in singlicate, n = 1.
For assay [10], the system named is T1, VEGFR2.
T1 construct: gene KDR
The settings on record: concentration: 1 μM, replicates: in singlicate, n = 1.

In assay [11] the test system is T2, VPS34.
T2 construct: gene PIK3C3
The settings on record: concentration: 1 μM, replicates: in singlicate, n = 1.

Assay [12] concerns VRK2. The note with it: concentration: 1 μM, replicates: in singlicate, n = 1.
Assay [13] relates to WEE1. The note with it: concentration: 1 μM, replicates: in singlicate, n = 1.
Assay [14] relates to WEE2. The note with it: concentration: 1 μM, replicates: in singlicate; n = 1.
For assay [15], the system named is WNK1. The settings on record: concentration: 1 μM, replicates: in singlicate, n = 1.
For assay [16], the system named is WNK2. The settings on record: concentration: 1 μM, replicates: in singlicate, n = 1.
Assay [17] relates to WNK3. The settings on record: concentration: 1 μM, replicates: in singlicate, n = 1.
Assay [18] has as its system WNK4. The settings on record: concentration: 1 μM, replicates: in singlicate, n = 1.
Assay [19] concerns T3, YANK1.
T3 construct: gene STK32A
The settings on record: concentration: 1 μM, replicates: in singlicate, n = 1.

In assay [20] the test system is T4, YANK2.
T4 construct: gene STK32B
The note with it: concentration: 1 μM, replicates: in singlicate, n = 1.

“And” between values parts separate entries of the source, which are not always exact repeats. Equal values may be shown once. Read-outs that look alike come from different tables or passages of the source.
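Note: KINOMEscan kinase panel screen.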

As for `Cc1cccc(-c2nc(Nc3ccc4ncsc4c3)c3ccccc3n2)n1` [GW867588], the “%Inh” value in assay [1] came to 0%; in assay [2], 55%; in assay [3], 0%; in assay [4], 0%; in [5], 55%; in [6] it was 0%. For the same compound, the “%Inh” value in assay [7] amounted to 4%; in assay [8], 0%; in assay [9] it was 2%; in [10], 6%; in assay [11], 0%; in assay [12] it was 0%. Moreover, the “%Inh” value in assay [13] is recorded as 8%; in [14], 6%; in assay [15], 0%; in [16], 6%; in assay [17] it was 31%; in assay [18], 0%. Also, the “%Inh” value in [19] and in assay [20] was 0% in each case.

`Cn1ccc2ncnc(Oc3ccc(NC(=O)Nc4ccncc4)c(Cl)c3)c21`: the “%Inh” value in [1] came out at 0%; in [2], 0%; in assay [3], 0%; in assay [4], 3%; in [5], 5%; in [6], 0%. The “%Inh” value in assay [7] is reported as 0%; in [8], 10%; in [9], 0%; in assay [10], 1%; in assay [11], 0%; in [12], 0%. Besides, the “%Inh” value in assay [13], in [14], in assay [15], in assay [16], in assay [17] and in assay [18] was 0% in each case. For the same compound, the “%Inh” value in [19] is listed as 0%; in assay [20], 5%.

Consider `Cc1cn2c(=O)cc(N3CCOCC3)nc2n1Cc1cccc(Cl)c1Cl` [GSK2334006], for which the “%Inh” value in [1] amounted to 29%; in assay [2] it was 0%; in assay [3], 8%; in assay [4], 19%; in [5] it was 18%; in assay [6] it was 7%. The “%Inh” value amounted to 0% in assay [7]; 0% in [8]; 7% in assay [9]; 8% in assay [10]; 96.7% in assay [11]; 0% in [12]. For the same compound, the “%Inh” value in [13] came to 20%; in assay [14], 16%; in assay [15], 0%; in assay [16] it was 19%; in assay [17] it was 27%; in [18] it was 0%. Besides, the results for the “%Inh” value in assay [19] and in assay [20] were 23% and 0%, respectively.

Consider `COc1ccc(Nc2ncc(C#N)c(Nc3ccccc3C(N)=O)n2)cc1N1CCN(C)CC1.Cl` [GSK1558669], for which the “%Inh” value in assay [1] is recorded as 79%; in assay [2], 99.5%; in assay [3], 84%; in [4] it was 99.8%; in assay [5] it was 99.7%; in assay [6] it was 35%. Also, the “%Inh” value is 100% in assay [7]; 100% in assay [8]; 100% in [9]; 100% in assay [10]; 43% in assay [11]; 0% in assay [12]. Besides, the “%Inh” value is recorded as 99.8% in assay [13]; 100% in assay [14]; 66% in assay [15]; 31% in assay [16]; 4% in assay [17]; 0% in assay [18]. The “%Inh” value in [19] was 93.5%; in assay [20], 68%.

As to `O=C(Nc1n[nH]c2cc(-c3cccc(F)c3)ccc12)C1CC1` [SB-735464], the “%Inh” value came to 9% in assay [1]; 21% in assay [2]; 14% in assay [3]; 1% in assay [4]; 10% in [5]; 0% in assay [6]. Besides, the “%Inh” value in [7] is given as 2%; in [8], 12%; in [9], 29%; in assay [10], 12%; in [11] it was 0%; in assay [12] it was 23%. The “%Inh” value in assay [13] is recorded as 0%; in assay [14], 4%; in assay [15] it was 28%; in assay [16], 0%; in [17], 36%; in assay [18], 22%. Also, the “%Inh” value in [19] and in assay [20] was 0% throughout.

`Cl.Oc1cccc(Nc2ccnc3cc(-c4ccncc4)ccc23)c1` [GW494601]: the “%Inh” value in assay [1] stood at 6%; in assay [2], 39%; in assay [3], 97.6%; in assay [4], 93.1%; in assay [5] it was 49%; in assay [6], 82%. For the same compound, the “%Inh” value is given as 0% in [7]; 0% in assay [8]; 31% in assay [9]; 95.4% in assay [10]; 34% in assay [11]; 6% in assay [12]. In addition, the “%Inh” value in assay [13] amounted to 10%; in [14] it was 7%; in assay [15], 0%; in [16] it was 13%; in [17], 41%; in assay [18], 46%. For the same compound, the “%Inh” value was found to be 33% in assay [19] and 12% in assay [20].

Regarding `C[C@@H](Oc1cc(-n2cnc3ccc(NC(=O)NC(C)(C)C)cc32)sc1C(N)=O)c1ccccc1Cl` [GSK346294], the “%Inh” value is 21% in [1]; 0% in assay [2]; 0% in assay [3]; 8% in assay [4]; 0% in [5]; 0% in assay [6]. Moreover, the “%Inh” value worked out at 0% in assay [7]; 0% in assay [8]; 15% in [9]; 3% in assay [10]; 0% in assay [11]; 5% in [12]. In addition, the “%Inh” value amounted to 5% in assay [13]; 12% in assay [14]; 14% in assay [15]; 25% in [16]; 33% in [17]; 0% in assay [18]. Moreover, the “%Inh” value in assay [19] and in assay [20] was 0% each time.

As to `NS(=O)(=O)c1cccc(-c2ccc3ncc(N4CCOCC4)nc3c2)c1` [GSK1535721], the “%Inh” value was 6% in [1]; 6% in assay [2]; 0% in assay [3]; 0% in assay [4]; 31% in assay [5]; 0% in assay [6]. The “%Inh” value in assay [7] was determined as 0%; in assay [8], 0%; in [9], 2%; in assay [10], 10%; in assay [11] it was 87%; in assay [12], 8%. For the same compound, the “%Inh” value in assay [13] came out at 5%; in [14] it was 8%; in assay [15], 0%; in [16] it was 0%; in [17], 24%; in assay [18], 16%. The “%Inh” value is given as 2% in assay [19] and 3% in [20].

Take `Nc1nc(-c2ccc3c(N)n[nH]c3c2)cc(N2CCCC2)n1` [GSK2227430]: the “%Inh” value in assay [1] was 17%; in assay [2], 11%; in assay [3] it was 0%; in assay [4] it was 0%; in assay [5] it was 46%; in assay [6], 0%. Further, the “%Inh” value in assay [7] is recorded as 0%; in assay [8], 0%; in [9] it was 2%; in assay [10], 0%; in assay [11], 0%; in assay [12], 0%. Further, the “%Inh” value worked out at 35% in [13]; 0% in assay [14]; 0% in assay [15]; 0% in assay [16]; 8% in [17]; 0% in assay [18]. Moreover, the “%Inh” value in assay [19] and in [20] was 0% throughout.

As for `COc1cc2c(cc1OCCN1CCN(C)CC1)ncc1c3ccc(C#N)cc3[nH]c21`, the “%Inh” value is 9% in assay [1]; 7% in assay [2]; 0% in [3]; 0% in [4]; 35% in [5]; 0% in assay [6]. Besides, the “%Inh” value is recorded as 92.4% in assay [7]; 99.9% in assay [8]; 66% in assay [9]; 23% in assay [10]; 0% in assay [11]; 0% in [12]. Also, the “%Inh” value in assay [13] stood at 24%; in [14] it was 3%; in assay [15], 0%; in assay [16], 0%; in [17], 0%; in assay [18], 0%. Also, the “%Inh” value in assay [19] and in assay [20] was 0% throughout.

For `CC(C)(CN)c1nc(-c2ccc(Cl)c(O)c2)c(-c2ccncc2)[nH]1.O=C(O)C(F)(F)F` [SB-477794], the “%Inh” value in assay [1] (1 µM) was 6% and 16%; in [2], 0%; in [3] (1 µM), 100% and 96.2%; in assay [4] (1 µM) it was 59% and 16%; in assay [5] (1 µM) it was 73% and 41%; in assay [6] (1 µM) it was 12% and 34%. In addition, the “%Inh” value in [7] (1 µM) was 19% and 0%; in assay [8] it was 0%; in assay [9] (1 µM), 16% and 2%; in assay [10] (1 µM), 86% and 83%; in assay [11] (1 µM), 0% and 48%; in [12] (1 µM) it was 41% and 42%. Besides, the “%Inh” value in [13] (1 µM) is 8% and 7%; in assay [14], 0%; in [15] (1 µM) it was 16% and 0%; in assay [16] (1 µM) it was 1% and 9%; in assay [17] (1 µM) it was 52% and 39%; in [18] (1 µM), 47% and 49%. Also, the “%Inh” value was 95.3% and 93.8% in [19] (1 µM); 93.6% and 94% in assay [20] (1 µM).

Source of the values: publication PMC5540273 (PLoS ONE, 2017).
